Screening data: PubChem, National Center for Advancing Translational Sciences (NCATS)
Compounds with a hit are over-represented: about 2.6% of the library has one in this group of screens.
GLP1R cytotox: cytotoxicity counter-screen for GLP-1 receptor inverse agonists; HEK293 cAMP-luciferase reporter cells, luminescence, 24 h; Potency, µM (titrated, usually from 38.3 µM), usual class: inhibitors; actives 0.13% (n = 410,000); AID 624418;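 further: loss of luciferase light is scored as toxicity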
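1536-well qHTS counterscreen of the MLSMR; 200 cells/uL, 12 h pre-incubation, 23 nL cpd, 24 h at 37 deg C 5% CO2, luciferase detection reagent, 12 min RT, luminescence. Inhibition = undesired.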
BRCA1 expr up: increases BRCA1 expression; MCF7-BRCA1-FFLuc reporter, luminescence, 48 h; response scale: scaled: vehicle 0%, 10 µM genistein 100%; Potency, µM (titrated, usually from 46.1 µM), usual class: activators; actives 1.1% (n = 380,000); further: nearly all actives have a fitted effect of over 80% in size
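48 h compound treatment of MCF7-BRCA1-FFLuc cells (phenol-red free MEM, 37 °C), then 15 min with luciferase substrate and luminescence imaging.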
GLP1R ag: agonists of human GLP-1 receptor; P43220; HEK293 GLP-1R CRE-luciferase, luminescence, 4-6 h; cells express a hypersensitive GLP-1R form; Potency, µM (top dose mostly 45.6 µM), usual class: activators; actives 0.007% (n = 380,000)
Target sequence (P43220 whole entry, looked up): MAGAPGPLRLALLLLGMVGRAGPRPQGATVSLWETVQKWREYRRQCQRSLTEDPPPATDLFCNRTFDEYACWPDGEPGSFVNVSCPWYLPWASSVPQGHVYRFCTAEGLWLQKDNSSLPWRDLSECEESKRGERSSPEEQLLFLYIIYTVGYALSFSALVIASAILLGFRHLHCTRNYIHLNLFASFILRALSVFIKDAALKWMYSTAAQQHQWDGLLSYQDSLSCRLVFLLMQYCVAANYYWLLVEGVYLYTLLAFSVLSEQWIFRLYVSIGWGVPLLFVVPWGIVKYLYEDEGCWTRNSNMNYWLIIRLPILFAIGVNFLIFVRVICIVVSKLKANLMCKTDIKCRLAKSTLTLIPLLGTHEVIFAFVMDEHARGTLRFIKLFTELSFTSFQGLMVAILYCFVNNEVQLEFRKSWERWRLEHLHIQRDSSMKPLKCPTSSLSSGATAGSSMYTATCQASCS
GLP1R inv ag: acts as inverse agonist at human GLP-1 receptor | HEK293 GLP-1R CRE-luciferase, luminescence, 24 h; GLP-1R form is constitutively active | Potency, µM (series often up to 38.3 µM), actives largely listed as inhibitors | actives 1.6% (n = 410,000); further: nearly all actives have a fitted effect of over 55% in size
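Using stably transfected HEK293 (constitutively active GLP-1R, cAMP-luciferase reporter), compounds were incubated 24 hr and luciferase measured by luminescence.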
A number is an active result; i = inactive; ? = inconclusive; nt = not tested or not shown. The call rests on the fitted dose curve; in most records, active means well fitted curve in the direction sought with a large enough effect; inconclusive means small, poorly fitted or top-dose-only effect, or another doubt; inactive means no such curve, though single readings can be large; an effect the other way counts as inactive or inconclusive.

SMILES	GLP1R cytotox	BRCA1 expr up	GLP1R ag	GLP1R inv ag
CC(C)(C)c1ccc(C2Sc3ccccc3NC3=C2C(=O)c2ccccc23)cc1 (centres undefined)	i	nt	nt	?
COc1ccc(/C(N)=N/OC(=O)Cc2cccs2)cc1	i	8.91µM	i	i
COc1ccc(NC(C)C(=O)N/N=C/c2ccccc2OCc2ccc(Br)cc2)cc1 (centres undefined)	i	3.98µM	i	?
CCN(CC)CCNC(=O)CCc1c(C)nc2c(c(C)nn2-c2ccc(C)c(C)c2)c1C	?	i	i	4µM
O=C(Cn1cccc1C(=O)c1ccccc1)NCCCN1CCOCC1	i	i	i	i
Cc1cc(N/N=C/c2ccc(Cl)cc2)nc(NCc2ccccc2)n1	i	i	i	4.47µM
COc1ccc(-n2c(SCc3ccccc3F)nc3c([nH]c4ccccc43)c2=O)cc1OC	i	i	i	i
COC(=O)N/N=C/c1ccc(Oc2ccccc2)cc1	i	10µM	i	i
Cc1ccc(NC(=O)CC2Nc3ccccc3NC2=O)cc1C (centres undefined)	i	i	i	i
Cc1ccc(C)c(OCc2nc3ccccc3[nH]2)c1	i	3.2µM	i	?
Cc1nn(C)c(C)c1CCNC(=O)Nc1cccc(Cl)c1C	i	i	nt	i
Cc1ccc(NC(=O)c2cn(-c3ccccc3)nc2-c2ccccc2)cc1	i	nt	nt	?
CC(C)NC(=NCc1ccc(Cl)cc1Cl)Nc1ccccc1	i	i	i	7.9µM
O=C(Nc1ccc(NC(=O)N2CCN(c3ccccc3O)CC2)cc1)N1CCN(c2ccccc2O)CC1	i	i	i	5µM
Nc1ccc(C(=O)N/N=C/c2cn(Cc3cccc(F)c3)c3ccccc23)cc1	i	i	i	5µM
O=[N+]([O-])c1ccc(O/N=[N+](\[O-])N2CCCC2)c([N+](=O)[O-])c1	nt	i	nt	nt
c1ccc2c(c1)Nc1cc3ccccc3cc1S2	i	7.1µM	i	i
Cn1ncc(Br)c1C(=O)NC12CC3CC(CC(C3)C1)C2	i	i	i	10µM
C=CCN1C(=O)NC(c2ccc(OC)cc2)(C(F)(F)F)S/C1=C(\C#N)c1nnc(N2CCOCC2)n1-c1ccccc1 (centres undefined)	10µM	i	i	?
COc1ccc(NC(=O)c2cn(-c3ccccc3)nc2-c2ccc(C)cc2)cc1	i	nt	nt	7.9µM
CC(C)n1c(NCc2cc(Cl)ccc2O)nc2ccccc21	i	i	i	10µM
CCc1ccc(N2C(=O)C(Cl)=C(N3CCCCCC3)C2=O)cc1	i	i	i	10µM
Cc1ccc(C)c(NC(=O)c2nnn(Cc3ccc(F)cc3Cl)c2N)c1	i	nt	nt	?
Cc1ccc(-n2ncc(C(=O)NCCc3c[nH]c4ccccc34)c2C2CCN(C(=O)OC(C)(C)C)CC2)cc1C	i	i	i	11µM
CC(C)(C)OC(=O)N1CCC(c2c(C(=O)N3CCCCC3)cnn2-c2ccc(Cl)cc2)CC1	i	nt	nt	i
SMILES	GLP1R cytotox	BRCA1 expr up	GLP1R ag	GLP1R inv ag
FC(F)Oc1ccc(C2N=C(c3ccccc3)NO2)cc1 (centres undefined)	i	4.5µM	i	i
Cc1ccc(S(=O)(=O)N(CC(=O)Nc2cccnc2)c2cc(Cl)ccc2C)cc1	i	nt	nt	10µM
COc1ccccc1N1CCN(CCNC(=O)Nc2cccc(C)c2C)CC1	i	i	i	3.16µM
Clc1ccccc1Cn1nc(-c2ccccc2)nc1-c1ccccc1	i	i	i	?
Cc1nn(-c2ccc(C(F)(F)F)cn2)c(C)c1Oc1ccccc1O	i	i	i	7.9µM
CCN1C(=O)c2ccccc2Sc2ccc(C(=O)NCCCN3CCCCC3)cc21	i	i	i	13µM
Cc1ccc2oc(C(=O)N3CCCCCC3)c(C)c2c1	i	5.6µM	i	?
COc1cccc(-c2cc(C(=O)N3CCCCC3C)no2)c1 (centres undefined)	i	2.82µM	i	?
C=CC(=O)Nc1cccc(Nc2nc(N[C@H]3CC[C@H](N(C)C)CC3)nc3c2ncn3C(C)C)c1	?	?	i	?
COc1ccc2nc(Cl)c(/C=N/Nc3ccccn3)cc2c1	i	3.16µM	i	i
c1ccc(C(c2nnnn2Cc2ccco2)N2CCN(c3nc4ccccc4s3)CC2)cc1 (centres undefined)	i	i	i	7.94µM
CC(C)CC(O)(CC(C)C)C(=O)NNc1ccccc1	i	i	i	5.6µM
O=C(CN1C(=O)CC(c2ccc(F)cc2)=Nc2ccccc21)NCc1ccccc1Cl	i	nt	nt	i
COC(=O)c1ccc(COc2cc(O)c3c(c2)OC(C)(C)CC3=O)cc1	i	i	i	?
C[C@@H]1CCCCCCCCC(=O)OCCN1C(=O)OC(C)(C)C	i	i	i	i
CCCN(C(=O)c1cc2c(s1)-c1ccccc1OC2)c1ccccc1F	i	i	i	?
Cc1ccc(C(=O)/C=C/Nc2ccccn2)cc1	i	?	i	5.6µM
Cn1c(CNc2nc3ccccc3n2C)nc2ccccc21	i	10µM	i	i
COc1ccc(C(=O)c2sc3nc(-c4ccc(F)cc4)ccc3c2N)cc1	i	i	i	i
CCOC(=O)C(=O)NNc1ccc(F)cc1	i	i	i	0.891µM
Cc1cc(N/N=C/c2ccccc2)nc(NCc2ccccc2)n1	i	i	i	?
CCOC(=O)c1c(-c2ccccc2)oc2ccc(OCC(O)CN(C)C)cc12 (centres undefined)	?	i	i	2.8µM
COc1ccc(/C=C/C(=O)c2ccc(C)c([N+](=O)[O-])c2)cc1O	?	i	i	i
CN(C)S(=O)(=O)c1cccc(NC(=O)COC(=O)c2ccc3ccccc3n2)c1	i	i	i	i
COc1cc(/C=N/NC(=O)c2ccncc2)ccc1OC(=O)c1cc(OC)c(OC)c(OC)c1	i	i	i	i
SMILES	GLP1R cytotox	BRCA1 expr up	GLP1R ag	GLP1R inv ag
CC(OC(=O)c1ccc(Br)o1)C(=O)NCC1CCCCC1 (centres undefined)	i	i	i	i
O=C(/C=C/c1ccc2c(c1)OCO2)c1ccc(F)cc1	i	i	i	?
O=C(COc1ccc(Br)cc1Cl)NC(=S)Nc1ccccn1	i	?	i	i
O=c1c2cc(-c3ccccc3)sc2ncn1-n1cccc1	i	2µM	i	i
Clc1ncc(C#Cc2ccccc2)c2ncncc12	nt	i	nt	nt
S=C(Nc1nc2c(s1)CCCC2)NC1CC1	?	6.3µM	i	?
OCc1ccc(N=Nc2ccccc2)cc1	i	3.2µM	i	i
CC(C)(C)c1ccc(NC(=O)COC(=O)C2(C)CC2(Cl)Cl)cc1 (centres undefined)	i	i	i	3.5µM
O=C(NCc1cccs1)c1ccc(N2CCCCC2)nc1	i	7.9µM	i	i
Fc1ccc(-n2cc(-c3ccccc3)c3c(NC4CCCCC4)ncnc32)cc1	i	nt	nt	i
CC(=O)Nc1ccc(NC(=O)c2nc(SCc3ccccc3F)ncc2Cl)cc1	nt	i	nt	nt
COc1ccc(CNc2nc3ccccc3n2C)c(O)c1	i	1.58µM	i	i
O=C(COC(=O)C1CC1)Nc1ccc(OC(F)F)cc1	i	i	i	i
